KCNQ2 enhance = potentiators of rat KCNQ2 potassium channel; Potassium voltage-gated channel subfamily KQT member 2 (Rattus norvegicus), O88943; CHO-K1 KCNQ2, FluxOR thallium flux fluorescence; hits give high values; B-score at 10 µM; actives 0.54% (n = 310,000);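 active = fluorescence ratio B-score at least 3 SD of library B-scores, with initial fluorescence B-score within 3 of them, cut at about 5.3 in these data; same plate scores as AID 2156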;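 also: B-score of peak minus minimum over baseline fluorescence ratio after K+ and Tl+ stimulus; positive B-score means potentiation of KCNQ2 with more thallium influx and brighter signal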
Target sequence (O88943 whole entry, looked up): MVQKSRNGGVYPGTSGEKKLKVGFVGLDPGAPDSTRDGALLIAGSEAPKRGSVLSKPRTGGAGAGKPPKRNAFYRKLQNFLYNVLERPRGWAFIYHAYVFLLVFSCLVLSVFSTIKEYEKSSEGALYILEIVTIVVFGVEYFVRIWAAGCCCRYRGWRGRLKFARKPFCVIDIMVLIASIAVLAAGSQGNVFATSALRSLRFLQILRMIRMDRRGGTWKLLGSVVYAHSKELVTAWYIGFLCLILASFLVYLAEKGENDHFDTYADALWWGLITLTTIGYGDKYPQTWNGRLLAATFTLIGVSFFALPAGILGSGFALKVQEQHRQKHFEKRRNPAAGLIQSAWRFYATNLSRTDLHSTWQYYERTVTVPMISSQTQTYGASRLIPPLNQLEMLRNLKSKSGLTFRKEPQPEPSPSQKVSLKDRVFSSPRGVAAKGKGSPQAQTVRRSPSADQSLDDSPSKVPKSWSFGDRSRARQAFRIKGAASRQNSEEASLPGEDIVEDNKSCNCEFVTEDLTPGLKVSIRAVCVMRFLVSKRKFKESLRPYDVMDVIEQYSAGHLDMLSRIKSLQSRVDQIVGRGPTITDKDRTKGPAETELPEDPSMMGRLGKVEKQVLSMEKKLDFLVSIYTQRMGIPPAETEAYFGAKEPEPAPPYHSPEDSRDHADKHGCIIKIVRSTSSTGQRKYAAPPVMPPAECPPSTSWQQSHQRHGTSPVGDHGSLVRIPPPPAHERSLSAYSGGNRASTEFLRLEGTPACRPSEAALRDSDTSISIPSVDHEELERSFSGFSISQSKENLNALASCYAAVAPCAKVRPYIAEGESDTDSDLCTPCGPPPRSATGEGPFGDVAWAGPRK
KCNQ2 inh = rat KCNQ2 potassium channel inhibitors, primary screen, cell-based, CHO-K1, FluxOR thallium flux, B-score | 20 min; hits give low values | B-score at 10 µM | actives 1.1% (n = 310,000);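 active = fluorescence ratio B-score at most minus 3 library SDs, with starting brightness B-score within 2 library SDs, cut at about -5.5 in these data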
Starred values were filed as active, the others as inactive. Rows were chosen to be rich in hits. Some 1.6% of all compounds tested hit in one or more screens of this group.

CC(NC(=O)C(=O)NCCN1CCN(C(=O)c2ccccc2Br)CC1)c1ccccc1 (stereo unspecified) was read as KCNQ2 inh inactive.
COc1ccc(N2CC(C(=O)Nc3ccccc3N3CCCC3)CC2=O)c(OC)c1 (stereo unspecified) was read as KCNQ2 inh inactive.
`O=c1c([N+](=O)[O-])cc(C(F)(F)F)cn1Cc1c(Cl)cccc1Cl` gave KCNQ2 enhance 1.2 and KCNQ2 inh inactive.
CCCn1c(=O)c(C(=O)NCc2cccnc2)c(O)c2ccccc21 was read as KCNQ2 inh inactive.
For CCOc1ccc(S(=O)(=O)N(C)c2ccc(OCC(=O)Nc3nc4ccccc4s3)cc2)cc1 the results were KCNQ2 enhance -5.9 and KCNQ2 inh -5.9*.
CC12CCC(=O)N1C(C(=O)Nc1cc(C(F)(F)F)ccc1N1CCOCC1)CS2 (stereo unspecified) was read as KCNQ2 inh inactive.
O=c1c(-c2ccccc2)c(-c2ccccc2)oc2cc(O)cc(O)c12 was read as KCNQ2 enhance -5.8 and KCNQ2 inh -5.8*.
For COc1ccc(/C=C2\Sc3ccc(C(=O)NCCN4CCCCCC4)cc3N(C)C2=O)cc1 the results were KCNQ2 enhance -6.4 and KCNQ2 inh -6.4*.
`Cc1ccc(/C=C(\NC(=O)c2ccc(C)cc2)C(=O)NCCCn2ccnc2)cc1` gave KCNQ2 inh inactive.
Screening COc1ccc(/C=C2\CCc3ccccc3C2=O)cc1O returned KCNQ2 inh inactive.
Screening COc1cccc(C(=O)N(C)c2nnc(-c3ccncc3)s2)c1 returned KCNQ2 inh inactive.
Screening Cc1cccc(OCc2nnc(SCC(=O)N(C(C)C)C(C)C)n2Cc2ccco2)c1C returned KCNQ2 enhance -7.7 and KCNQ2 inh -7.7*.
For CCOc1cc(CNc2ccc(O)cc2)cc(Br)c1OCc1ccccc1F the results were KCNQ2 inh inactive.
For CCc1nc(SCC(=O)Nc2ccc(Br)cn2)n[nH]1 the results were KCNQ2 enhance 1 and KCNQ2 inh inactive.
COc1ccc(CC(=O)Nc2nn(C)c3nc4c(C)cccc4cc23)cc1 was read as KCNQ2 inh inactive.
Screening O=C(CSc1nc(-c2ccco2)cc(C(F)(F)F)n1)N1CCN(c2ccc(Cl)cc2)CC1 returned KCNQ2 enhance 3 and KCNQ2 inh inactive.
O=C(Nc1ccc(C(=O)O)cc1)/C(=C\c1ccc2c(c1)OCO2)NC(=O)c1ccco1 was read as KCNQ2 enhance 6.5* and KCNQ2 inh inactive.
For CCOC(=O)C1CCN(C(=O)c2ccc(OCC(=O)Nc3cccc(C(F)(F)F)c3)cc2)CC1 the results were KCNQ2 enhance -6.5 and KCNQ2 inh -6.5*.
Screening CCN(CCCNC(=O)Cn1ncc2c([nH]c3ccc(C)cc32)c1=O)Cc1ccccc1 returned KCNQ2 inh inactive.
For Cc1ccc(/C=C2/Sc3ccc(C(=O)NCc4ccccn4)cc3NC2=O)cc1 the results were KCNQ2 enhance 1.2 and KCNQ2 inh inactive.
Screening Cc1ccnc(OC(C(=O)O)C(OCc2ccccc2)(c2ccccc2)c2ccc(C(F)(F)F)cc2)n1 (stereo unspecified) returned KCNQ2 enhance -6.1 and KCNQ2 inh -6.1*.
`Cc1ccc(S(=O)(=O)NC2c3cccc4cccc(c34)C2Sc2ncccn2)cc1` (stereo unspecified) gave KCNQ2 enhance -7 and KCNQ2 inh -7*.
COc1ccc(CN(C)CC(O)COc2ccc(-c3ccccc3)cc2)cc1OC (stereo unspecified) was read as KCNQ2 enhance 0.56 and KCNQ2 inh inactive.
`CC(C)C1OC2c3cccc4cccc(c34)C2N1c1ccccc1` (stereo unspecified) gave KCNQ2 enhance -5.7 and KCNQ2 inh -5.7*.
Nn1c(=S)[nH]c2sc3c(c2c1=O)CCCC3 was read as KCNQ2 enhance 0.24 and KCNQ2 inh inactive.
CCCn1c(=O)c(C(=O)NCc2ccccc2Cl)c(O)c2ccccc21 was read as KCNQ2 inh inactive.
For CCOc1cc(N2CCOCC2)c(OCC)cc1NC(=O)C1CCCC1 the results were KCNQ2 enhance 4.2 and KCNQ2 inh inactive.
Screening COc1ccc(S(=O)(=O)NCCSCc2ccco2)cc1C returned KCNQ2 inh inactive.
Screening CCOc1ccccc1C(=O)NC(C(=O)NCc1ccccc1OC)C(C)C (stereo unspecified) returned KCNQ2 enhance -6.2 and KCNQ2 inh -6.2*.
`CCOc1cc(NC(=S)Nc2ccccc2OC)c(OCC)cc1NC(=O)c1ccccc1C` gave KCNQ2 enhance -5.7 and KCNQ2 inh -5.7*.
`COc1ccc(NC(=O)Nc2nnc(Cc3ccc(F)cc3)s2)cc1` gave KCNQ2 inh inactive.
For CCOC(=O)C1CCN(c2nc3ccccc3n2CC(=O)c2ccccc2)CC1 the results were KCNQ2 inh inactive.
Screening O=C(OCc1ccccc1Cl)c1cccnc1Cl returned KCNQ2 inh inactive.
For COc1ccc(-c2cc(C(=O)N3CCCC3)c3ccccc3n2)cc1 the results were KCNQ2 inh inactive.
`COc1cc(C(=O)NCC(=O)Nc2ccc(F)c(F)c2)ccc1OCC(=O)N1CCOCC1` gave KCNQ2 inh inactive.
Screening CCN(CC(=O)NCc1cccs1)C(=O)c1ccc(-c2cccc(C(F)(F)F)c2)o1 returned KCNQ2 enhance -7.6 and KCNQ2 inh -7.6*.
`Cc1sc2nc(C(C)C)nc(SCC(=O)N3CCN(C(=O)c4ccco4)CC3)c2c1C` gave KCNQ2 enhance 13* and KCNQ2 inh inactive.
O=C(O)c1cccc(NN=C2c3ccccc3-c3ccccc32)c1 was read as KCNQ2 inh inactive.
`Cc1ccc(NC(=O)OCCN2CCN(Cc3ccccc3)CCC2=O)cc1C` gave KCNQ2 inh inactive.
`C=C(C)c1cccc(C(C)(C)NC(=O)Nc2cc(C)ccc2OC)c1` gave KCNQ2 enhance 1.9 and KCNQ2 inh inactive.
Cc1ccc(OCCn2c(=O)n(C)c3ccccc32)cc1 was read as KCNQ2 inh inactive.
COc1ccc(OCCSc2nnc(CC(=O)Nc3cccc(Cl)c3Cl)n2C)cc1 was read as KCNQ2 enhance -8.1 and KCNQ2 inh -8.1*.
For S=C(NCCCN1CCOCC1)N1CCN(c2nc(-c3ccc(Cl)cc3)cs2)CC1 the results were KCNQ2 inh inactive.
Screening CN1CCN(S(=O)(=O)c2cccc(C(=O)Nc3ccccc3N3CCOCC3)c2)CC1 returned KCNQ2 enhance 0.44 and KCNQ2 inh inactive.
CC1(C)CC(=O)C(C(C#Cc2ccccc2)C2=C(O)CC(C)(C)CC2=O)=C(O)C1 was read as KCNQ2 enhance -5.7 and KCNQ2 inh -5.7*.
For CCN(CC(=O)Nc1ccccc1Br)C1CCCCC1 the results were KCNQ2 inh inactive.
Screening COc1ccc(-n2nc3c(c2NC(=O)c2cc4ccccc4o2)CS(=O)(=O)C3)cc1 returned KCNQ2 inh inactive.
Cn1c(N2CCCC2)nc2c1c(=O)[nH]c(=O)n2C was read as KCNQ2 enhance 0.12 and KCNQ2 inh inactive.
For COc1ccccc1Nc1nc(NCCO)c2ccccc2n1 the results were KCNQ2 enhance 0.03 and KCNQ2 inh inactive.
CN(C)CCCNC(=O)/C(=C\c1ccc(-c2ccc(Br)cc2)o1)NC(=O)c1ccccc1 was read as KCNQ2 inh inactive.
For CCN(CC(=O)NCc1ccc(Cl)cc1)C(=O)CSCC(=O)Nc1cccc(C)c1 the results were KCNQ2 inh inactive.
For O=C(CN1C(=O)/C(=C\c2ccco2)SC1=S)Nc1ccc(O)cc1C(=O)O the results were KCNQ2 enhance 0.89 and KCNQ2 inh inactive.

Compound activity: PubChem, Johns Hopkins Ion Channel Center
